From PubChem BioAssay
Sampled rows, rich in hits. Any-hit rate of the full collection: about 1.6%.
OPRM1-OPRD1 ag: agonists of human mu-delta opioid receptor heterodimerization | actives 0.3% (n = 340,000) | cells, OPRM1-OPRD1 heterodimerization, luminescence | AID 504326 | activation, % at 9.3 µM | P35372+P41143;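 note: 0% = vehicle-treated cells and 100% = reference agonist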
HTR2A ag: activates the mouse 5-HT2A serotonin receptor; P35363; CHO-K1 mHTR2A beta-arrestin complementation, luminescence; percent of 30 µM serotonin response; activation, % at 7.6 µM; actives 0.66% (n = 360,000);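 active = activation above a run cutoff, the mean activation of all tested compounds plus 3 SD, cut at about 14% in these data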;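 note: 0% = plate median of compound wells and 100% = 30 µM serotonin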
Target sequence (P35363 whole entry, looked up): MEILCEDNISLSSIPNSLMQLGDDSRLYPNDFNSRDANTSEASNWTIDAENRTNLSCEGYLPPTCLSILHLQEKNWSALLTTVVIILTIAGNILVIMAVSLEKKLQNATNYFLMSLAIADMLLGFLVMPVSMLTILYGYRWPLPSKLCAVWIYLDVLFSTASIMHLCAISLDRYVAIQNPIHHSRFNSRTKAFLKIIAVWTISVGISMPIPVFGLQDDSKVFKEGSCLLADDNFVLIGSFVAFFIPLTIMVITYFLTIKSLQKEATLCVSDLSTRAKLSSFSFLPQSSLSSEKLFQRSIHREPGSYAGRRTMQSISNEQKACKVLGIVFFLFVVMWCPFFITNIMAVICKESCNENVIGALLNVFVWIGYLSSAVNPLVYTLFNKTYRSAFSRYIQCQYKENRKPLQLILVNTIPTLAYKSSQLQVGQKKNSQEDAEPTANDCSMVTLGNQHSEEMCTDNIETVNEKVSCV
HTR5A inv ag: HTR5A inverse agonism, opioid heterodimer counter-screen; P47898; HTR5A cell line, luminescence; inhibition, % at 9.3 µM; actives 0.083% (n = 340,000); in the data active = inhibition mostly above about 23%, no sharp cut-off; inactive = mostly below about 18%;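 note: 0% = cells with DMSO and 100% = no-cell wells with DMSO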
MOR-DOR inv ag: inverse agonists of human mu-delta opioid receptor heterodimerization; P35372+P41143; cell-based MOR-DOR heterodimer luminescence, inverse agonism; inhibition, % at 9.3 µM; actives 0.21% (n = 340,000); AID 504357; in the data active = inhibition above about 22%, passing the limit was not always enough;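 note: 0% = cells with DMSO and 100% = wells without cells with DMSO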
HTR5A ag: counter-screen for OPRM1-OPRD1 agonists: human HTR5A agonism; P47898; HTR5A agonist assay, luminescence, cell-based; activation, % at 9.3 µM; actives 0.61% (n = 340,000); AID 504692; in the data active = activation mostly above about 9.5%, no sharp cut-off; inactive = mostly below about 7.6%;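 note: 0% = cells with vehicle only and 100% = reference agonist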
OPRM1-D1 ag cf: OPRM1-OPRD1 heterodimer agonism, confirmation | shares compounds with OPRM1-OPRD1 ag | cells, MOR-DOR heterodimerization, luminescence complementation | activation, % at 9.3 µM | actives 45% (n = 830) | AID 504904;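 note: 0% = vehicle-treated cells and 100% = reference agonist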
HTR5A ag counter: activates human HTR5A in OPRM1-OPRD1 agonist counter-screen; shares compounds with OPRM1-OPRD1 ag; HTR5A agonist counterscreen, cell luminescence; actives 8% (n = 830); activation, % at 9.3 µM; in the data active = activation above about 17%;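 note: 0% = vehicle-treated cells and 100% = reference agonist response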
MOR-DOR inv conf: confirmation of human OPRM1-OPRD1 heterodimerization inverse agonists | shares compounds with MOR-DOR inv ag | cells expressing OPRM1/OPRD1 heterodimer, luminescence | inhibition, % at 9.3 µM | actives 20% (n = 580) | AID 504900; in the data active = inhibition above about 32%;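 note: 0% = cells with DMSO and 100% = wells lacking cells with DMSO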
HTR5A inv count: inverse agonist of human HTR5A in OPRM1-OPRD1 counter-screen | shares compounds with MOR-DOR inv ag | HTR5A-expressing cells, luminescence, inverse agonism | inhibition, % at 9.3 µM | 580 tested, under 10 active; call rule not given here;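 note: 0% = cells with DMSO and 100% = no-cell wells with DMSO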
MOR ag counter: counter-screen for mouse HTR2A agonists: human mu opioid receptor agonists | U2OS OPRM1 beta-arrestin PathHunter, luminescence; DMSO 0%, DAMGO 9.3 µM 100% | shares compounds with HTR2A ag | actives 5.3% (n = 2,300) | AID 624380 | activation, % at 9.3 µM;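 active = mean activation above the mean of DMSO-only wells plus 3 SD, cut at about 0.5% in these data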
m5-HT2A ag conf: mouse HTR2A agonism confirmed; shares compounds with HTR2A ag; AID 624381; actives 19% (n = 2,300); CHO-K1 PathHunter beta-arrestin recruitment, luminescence; DMSO 0%, 30 µM serotonin 100%; activation, % at 7.6 µM;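 active = mean activation across triplicates above the hit threshold derived in the original primary screen, cut at about 15% in these data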
An asterisk follows results filed as active; i = inactive; · = no result shown. Cut-off read from the data, not from the text of the source, unless noted: active = activation above about 18%; inactive = the rest.

SMILES	OPRM1-OPRD1 ag	HTR2A ag	HTR5A inv ag	MOR-DOR inv ag	HTR5A ag	MOR-DOR inv conf	HTR5A inv count	others
CCC1NC(=O)c2cccnc2-n2c1nc1ccc(F)cc1c2=O (stereo not drawn)	·	3	·	·	·	·	·
C/C(=N/N1CCN(Cc2ccccc2)CC1)c1ccc(Br)cc1	-1	6	-10	3	4	·	·
CC(=O)Nc1cccc(-c2ccnc3c2CC(C(=O)Nc2ccc(C(C)C)cc2)O3)c1 (stereo not drawn)	·	2	·	·	·	·	·
COc1cccc(Cn2c(C(C)n3c(C)nc4ccccc43)nc3ccccc32)c1 (stereo not drawn)	·	-1	·	·	·	·	·
CCOC(=O)c1sc(=S)n(-c2ccc(OC)cc2)c1C	·	1	·	·	·	·	·
CCOC(=O)C1(CCOc2ccccc2)CCN(Cc2ccc(NC(C)=O)cc2)CC1	92*	8	10	i	-4	·	·	OPRM1-D1 ag cf=8;HTR5A ag counter=7
O=C1C(=O)N(CCS(=O)(=O)c2ccccc2)c2ccc(F)cc21	-10	-4	10	53*	-1	-34	-2
COc1ccc2c(c1)C(=O)C(=O)N2CCS(=O)(=O)c1ccccc1	-13	3	26	70*	-5	23	0
O=C1c2ccccc2-c2c1nc1c([n+]2[O-])CCCC1	-16	4	18	93*	-10	22	1
COc1cccc(N2CCN(c3ncnc4c3cnn4-c3ccc(C)cc3C)CC2)c1	23*	15*	4	-130	-2	·	·	OPRM1-D1 ag cf=27*;HTR5A ag counter=15;MOR ag counter=3.0*;m5-HT2A ag conf=10
O=C1Nc2ccc(F)cc2C12Nc1ccccc1-c1nnc(SCc3ccccc3Cl)nc1O2 (stereo not drawn)	-14	-7	14	78*	-2	56*	7
CC(=O)OCC1(C)CN(c2ccccc2)N(C(C)=O)C1=O (stereo not drawn)	-8	3	11	40*	-5	-52	-202
COc1ccccc1CC(=O)Nc1cc(C)on1	·	-5	·	·	·	·	·
COCCn1c(=O)[nH]c2cc(C(=O)N3CCN(c4ccccc4OC)CC3)ccc2c1=O	-3	9	8	16	-3	·	·
O=C(O)COc1ccc(NC(=O)c2ccc3c(c2)C(=O)N(CC2CCCO2)C3=O)cc1 (stereo not drawn)	·	-3	·	·	·	·	·
CN(C)c1cccc(CNC(=O)c2ccc3nc([C@@H]4O[C@H](CO)[C@H](O)[C@H](O)[C@H]4O)[nH]c3c2)c1	·	2	·	·	·	·	·
Cc1ccc(NNC(=O)c2ccno2)cc1C	-12	2	-3	61*	6	-189	-27
O=C(NCc1ccccc1)c1cc(C2CCCN(C(=O)CCCc3ccccc3)C2)on1 (stereo not drawn)	·	-1	·	·	·	·	·
CCCCOC(=O)Cn1c(=O)n(CC(=O)OCCCC)c2ccccc21	3	-4	-5	-11	2	·	·
Cc1nn(CCC(=O)NNC(=S)Nc2ccccc2)c(C)c1Br	-6	-26	23	30*	1	-156	-10
OCC[C@@H]1C[C@H](O)[C@@H](O)[C@@]2(OCc3ccc(CO)cc32)O1	·	1	·	·	·	·	·
O=C(Nc1ccc(C(F)(F)F)cc1[N+](=O)[O-])O[C@H]1[C@H](Cc2ccccc2)NS(=O)(=O)[C@H]2C[C@@H]3C=C[C@]12O3	18*	5	-7	-107	-1	·	·	OPRM1-D1 ag cf=12;HTR5A ag counter=2
CCN(CC)S(=O)(=O)c1ccc(C(=O)OCCN2C(=O)c3cccc4c(N5CCOCC5)ccc(c34)C2=O)cc1	-4	1	-6	22	2	·	·
Cc1ccc(CSc2nnc3c(n2)OC2(Nc4ccccc4-3)C(=O)Nc3ccc(F)cc32)cc1 (stereo not drawn)	-14	-8	5	79*	-2	70*	8
CC1CCN(C(=O)CN2C(=O)C(=O)c3ccccc32)CC1	-5	4	1	29*	0	13	5
SMILES	OPRM1-OPRD1 ag	HTR2A ag	HTR5A inv ag	MOR-DOR inv ag	HTR5A ag	MOR-DOR inv conf	HTR5A inv count	others
Cc1ccc(C)c(NC(=S)NC(NC(=O)Cc2cccc3ccccc23)C(Cl)(Cl)Cl)c1 (stereo not drawn)	27*	3	9	-156	3	·	·	OPRM1-D1 ag cf=4;HTR5A ag counter=4
FC(F)(F)c1cnc(NNC(=S)Nc2cccnc2)c(Cl)c1	-12	-9	29	66*	-7	45*	42
COc1cc(/C=C2\C(=N)N3N=C(S(C)(=O)=O)SC3=NC2=O)cc(OC)c1OCCOc1ccc(C)cc1	-1	-5	-5	3	1	·	·
O=C(COC(=O)c1c(F)cccc1F)NC(=O)NCc1ccccc1	·	4	·	·	·	·	·
CC(=O)NNC(=S)NC(=O)C(c1ccccc1)c1ccccc1	-4	1	20	20	-8	·	·
Cn1c(/C=C/c2cccc([N+](=O)[O-])c2)c([N+](=O)[O-])c(=O)n(C)c1=O	-6	1	13	29*	-5	i	4
C[C@H]1CCC/C=C/[C@@H]2C[C@H](O)C[C@H]2[C@H](O)[C@H](S(=O)c2ccc(O)cc2)CC(=O)O1 (stereo partly drawn)	-10	0	0	44*	0	-64	-19
COc1ccc(CN(C)C[C@H]2OCCCC[C@H](C)Oc3ccc(NC(=O)CCC(F)(F)F)cc3C(=O)N([C@@H](C)CO)C[C@@H]2C)cc1	·	4	·	·	·	·	·
O=C(NCc1ccc2c(c1)OCO2)c1nc(S(=O)(=O)Cc2ccccc2F)ncc1Cl	-6	-1	4	32*	-1	9	-3
Cc1cccc2nc3c(nc12)-c1ccccc1C3=O	-8	-2	-14	40*	0	23	3
CCOC(=O)N1CCN(C(c2ccccc2)c2sc3nc(C)nn3c2O)CC1 (stereo not drawn)	-1	3	12	8	3	·	·
O=C(NNC(=S)NCC1CCCO1)c1cc(Br)ccc1Cl (stereo not drawn)	-8	-5	5	33*	-2	5	13
Cc1ccc(NNC(=O)c2ccno2)cc1Cl	-10	-1	5	52*	3	-40	-268
CC(=O)OCC1(C)CN(c2ccccc2)NC1=O (stereo not drawn)	-9	1	3	42*	-1	25	1
